Compound activity as filed in PubChem.
aSyn rescue – rescues yeast growth from alpha-synuclein toxicity. Potency, µM (titrated, usually from 46.1 µM), for inactives: at the top dose growth rescue (activation), hits mostly activators. AID 652106. Yeast expressing alpha-synuclein, growth rescue, BacTiter-Glo, 24 h. actives 0.14% (n = 370,000); further: % of control where 0% means no effect; nearly all actives have a fitted effect of over 65% in size
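Screening used galactose-induced yeast with toxic alpha-synuclein levels, exposed to compound for 24 hr at 30 deg C. Cell growth, read with BacTiter-Glo luminescence, gave the measured signal.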
FUS suppressor – suppressors of FUS proteinopathy in yeast; actives 0.24% (n = 390,000); AID 1347120; Potency, µM (titrated, usually from 76.6 µM), hits mostly activators; S. cerevisiae FUS-expressing, growth rescue, OD600, 24 h;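 further: plate controls were DMSO vehicle for no effect and reference control for full effect; nearly all actives have a fitted effect of over 55% in size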
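Yeast expressing FUS under galactose induction, OD 0.005 in 2% galactose medium; compounds in a dilution series, 24 h at 30C. Growth rescue by absorbance at 600 nm; CP55940 positive control, DMSO negative.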
ERG Ets-DNA blk – ERG Ets/DNA interaction inhibition | actives 0.028% (n = 370,000) | P11308 | Potency, µM (top dose mostly 76.9 µM), without a hit: at the highest dose FP activity, negative = inhibition, actives largely listed as inhibitors | fluorescence polarization, His-ERG Ets domain / labelled DNA; active means well fitted inhibition curve with a large enough effect in the polarisation, with a control signal flat; inconclusive means small, poorly fitted or top-dose-only effect, or effect the other way, or a change in a side signal; inactive means no such curve, though single readings can be large or run the other way; the % refers to the polarisation;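 further: polarization taken with two DNA probes labelled with fluorescein and Texas red; % of control where 0% means no effect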
Target sequence (P11308 whole entry, looked up, the tested form may be a part): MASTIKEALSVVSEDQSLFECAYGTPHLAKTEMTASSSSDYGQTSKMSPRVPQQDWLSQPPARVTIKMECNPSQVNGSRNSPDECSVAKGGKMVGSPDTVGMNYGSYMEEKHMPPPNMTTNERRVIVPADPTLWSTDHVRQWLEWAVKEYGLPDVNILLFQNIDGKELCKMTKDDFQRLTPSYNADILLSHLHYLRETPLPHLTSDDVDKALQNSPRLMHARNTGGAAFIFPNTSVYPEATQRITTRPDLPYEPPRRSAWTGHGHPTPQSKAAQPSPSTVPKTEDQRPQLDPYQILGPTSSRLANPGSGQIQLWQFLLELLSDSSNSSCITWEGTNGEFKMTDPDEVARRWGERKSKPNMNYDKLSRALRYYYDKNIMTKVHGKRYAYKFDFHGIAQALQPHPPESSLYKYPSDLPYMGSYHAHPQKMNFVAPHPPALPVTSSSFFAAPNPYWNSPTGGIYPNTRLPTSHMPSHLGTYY
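His-tagged ERG Ets domain (1 uM in the protein solution; 300mM KCl, 50mM Tris-HCl, 1mM EDTA, 1mM DTT, pH 7.5) received compound, then a probe mix of 5 nM fluorescein-DNA and 100nM Texas-615-DNA. Fluorescence polarization was read for both dyes.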
TDP43 rescue – rescues yeast growth from TDP-43 toxicity; AID 652104; actives 1.8% (n = 410,000); TDP-43 expressing yeast growth rescue, BacTiter-Glo, 24 h; Potency, µM (doses to about 46.1 µM), inactives show top-dose growth rescue (activation), hits mostly activators; further: % of control where 0% means no effect; nearly all actives have a fitted effect of over 50% in size
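In this qHTS, compounds that restore growth of yeast expressing TDP-43 appear as activators. Cells (OD600=0.02, galactose medium, raffinose-pregrown) are incubated with compound 24 hr at 30 deg C and growth is quantified by BacTiter-Glo.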
Mito fusion act – inhibitors of mitochondrial division or activators of mitochondrial fusion | S. cerevisiae fusion-defective mutant growth rescue, CellTiterGlo 48 h | Potency, µM (doses to about 46.1 µM), for the others: at the highest dose growth rescue (activation), hits mostly activators | actives 0.23% (n = 320,000) | AID 485298; further: % of control where 0% means no effect; nearly all actives have a fitted effect of over 45% in size
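Compounds are tested for their ability to restore growth of mitochondrial fusion-defective yeast strains at non-permissive 37C in YPEG medium over 48 hours. Viability is quantified by luciferase luminescence.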
Abeta rescue – A-beta toxicity reversal in yeast; actives 0.063% (n = 410,000); Potency, µM (top dose mostly 46.1 µM), most hits filed as activators; yeast expressing A-beta42, growth rescue, OD600, 48 h; response scale: 0% DMSO, 100% iron-clioquinol control; further: nearly all actives have a fitted effect of over 55% in size
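Yeast growth medium received pinned compounds, then yeast cells expressing toxic A-beta were added; plates incubated at 30 C for 48 hr. Growth read as absorbance at 600 nm, normalized to DMSO and equimolar FeCl3 plus clioquinol controls.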
The depositor's hits bear a star; i = inactive; ? = inconclusive; · = no result shown; [ ] = another dose, or the depositor's remark. The list is not random: actives were taken first. Their share in the collection is about 2.2%. Unless noted, the call rests on the fitted dose curve; in most records, active means well fitted curve in the direction sought with a large enough effect; inconclusive means small, poorly fitted or top-dose-only effect, or another doubt; inactive means no such curve, though single readings can be large; an effect the other way counts as inactive or inconclusive. Potency means the concentration at half of the fitted maximal effect.

SMILES	aSyn rescue	FUS suppressor	ERG Ets-DNA blk	TDP43 rescue	Mito fusion act	Abeta rescue
Cc1cccc(NC(=O)c2ccc(N3CCCCC3)c([N+](=O)[O-])c2)n1	-13%	·	-5%	3.5µM*	-22%	i
O=C(Cc1ccc([N+](=O)[O-])cc1)c1ccc(O)cc1O	-9%	i	-1%	16µM*	0%	i
CCOc1ncccc1C(=O)Nc1ccc(Cl)cc1	-6%	i	1%	11µM*	15%	i
CC(C)(C)Nc1nc(Cl)nc(Nc2ccccc2)n1	1%	i	2%	28µM*	-1%	i
Cc1ccc2c(c1)-c1c(cnn1CC(=O)N1CCN(c3cc(C)ccc3C)CC1)CO2	·	i	-8%	35µM*	·	i
Cc1nc(N2CCCC2)ncc1C(=O)NCc1ccccc1Cl	·	i	-7%	35µM*	·	i
CC(=O)NC(=S)NNC(=O)C(c1ccccc1)c1ccccc1	22µM*	i	-6%	18µM*	8%	i
O=C(Cc1ccc(Br)cc1)c1ccc(O)cc1O	-11%	i	7%	?	7%	i
CC[C@@]12C(=O)N(c3cccc(F)c3)C(=O)N1[C@H](c1cccc(C)c1)[C@@H]1C(=O)N(Cc3ccccc3)C(=O)[C@@H]12	2%	32µM*	3%	-1%	2%	i
CCOC(=O)c1ccc(N/C(=N\S(=O)(=O)c2ccccc2C)c2ccccc2)cc1	5%	i	3%	25µM*	22%	i
Cc1cc(-c2cccc([N+](=O)[O-])c2)nc2ccccc12	-2%	i	-18%	11µM*	-3%	i
Cc1ccc(C)c(Cn2c(=O)n(-c3ccccc3)c(=O)c3c4c(sc32)CCCC4)c1	·	i	-5%	15%	·	i
Cc1cc(C(=O)C(=O)Nc2nnc(C(C)C)s2)c(C)n1-c1ccccc1	·	?	0%	-11%	·	i
Cc1ccc(NC(=O)Cc2ccc(OC(F)F)cc2)c(S(=O)(=O)N2CCOCC2)c1	·	i	·	·	·	·
Cc1ccc(-n2cnc3cc(C(=O)NCCC4=CCCCC4)ccc32)c(C)c1	·	?	-1%	25µM*	·	i
Cn1c(=O)c(=O)n(C)c2cc(C(=O)NCc3ccccc3Cl)ccc21	·	i	3%	17%	·	i
CCOC(=O)N1CCN(C(=O)C[C@H]2C[C@@]3(C(=O)OC)C(=C[C@H](C(C)C)O[C@@H]3C3CC3)N(Cc3ccc4c(c3)OCO4)C2=O)CC1	·	i	·	·	·	·
COc1ccc(OC)c(C(=O)Cn2nnc3ccccc3c2=O)c1	4%	i	-4%	-11%	-1%	i
O=C(Nc1ccc(N2CCOCC2)cc1)C1CCN(C(=O)OCc2ccccc2)CC1	-2%	i	5%	7%	2%	i
COc1ccc(S(=O)(=O)Nc2cccc3cccnc23)c([N+](=O)[O-])c1	22µM*	·	·	·	·	·
COc1ccc(CNC(=O)c2ccc3c(Cl)c4c(nc3c2)CCCC4)c(OC)c1	·	i	-3%	20µM*	·	i
COc1cc(/C=C2\C(=O)ON=C2c2ccccc2)cc(OC)c1OC	27%	i	0%	?	0%	i
O=[N+]([O-])c1ccc(O)c(NC(=S)Nc2ccccc2)c1	-10%	i	12%	13µM*	-1%	i
CCOc1cc(C(=O)NCCc2sc(-c3ccc(F)cc3)nc2C)cc(OCC)c1OCC	·	?	-2%	0%	·	i
O=c1[nH][nH]c2c1[C@H](c1ccc(Cl)cc1)O[C@H](C1CCCC1)C2	1%	i	·	18µM*	·	i
SMILES	aSyn rescue	FUS suppressor	ERG Ets-DNA blk	TDP43 rescue	Mito fusion act	Abeta rescue
Cc1cc(Nc2ccccc2)n(-c2cccc(Cl)c2)n1	-9%	i	-1%	14µM*	1%	i
O=C1C=C(c2ccc(Br)c3ccccc23)C[C@@H](c2ccc3c(c2)OCO3)C1	-1%	i	27%	5%	12%	i
Cc1nc(Nc2ccccc2F)c2oc3ccccc3c2n1	0%	i	-3%	2.5µM*	-9%	i
COc1ccc(C(=O)c2sc(Nc3ccc(NC(C)=O)cc3)nc2C)cc1	-10%	i	11%	24%	6%	i
CN1/C(=C/C(=O)CSc2ccccc2C(=O)O)C(C)(C)c2ccccc21	9%	i	64%	20µM*	3%	?
Cc1ccsc1CN(C(=O)c1ccc(OCC(C)C)cc1)C1CCS(=O)(=O)C1 (configuration not stated)	·	i	-2%	?	·	i
Cc1ccc(Nc2cc(Cl)nc(N)n2)c([N+](=O)[O-])c1	-6%	i	3%	17%	·	i
Fc1ccc(Cn2nnnc2C(c2ccc(Cl)cc2)N2CCSCC2)cc1 (configuration not stated)	10%	i	5%	35µM*	20%	i
COc1ccccc1C(=O)NCCSc1c(C)[nH]c2ccccc12	·	i	-4%	32µM*	·	?
COc1ccc(CC(=O)c2ccc(O)cc2O)cc1	-4%	i	2%	13µM*	5%	i
Clc1ccc(CN2CCN(N=Cc3c4ccccc4cc4ccccc34)CC2)cc1	·	i	·	·	·	·
COc1ccc2c(c1)c(=O)c(S(=O)(=O)c1ccc(C)c(C)c1)cn2CC(=O)Nc1ccccc1	·	13µM*	3%	7%	·	i
CN1CCN(C(=O)c2ccc3c(c2)N(Cc2ccc(C(F)(F)F)cc2)C(=O)c2ccccc2S3)CC1	·	?	-4%	-9%	·	i
CCOc1ccc(-n2c(C)nc3cc(C(=O)NCCC4=CCCCC4)ccc32)cc1	·	i	3%	18%	·	i
CCCCCCCCCCCCCCCC[n+]1ccc(C(N)=O)cc1	-73%	32µM*	11%	-36%	-18%	i
CSc1ncccc1C(=O)OCC(=O)NCCCc1ccccc1	1%	i	-4%	18µM*	·	i
CCOc1ccc(NC(=O)CN(C)C(=O)c2ccccc2OCc2cccc(C)c2)cc1OCC	-6%	·	25%	6%	6%	i
